Measured values reported in PubChem BioAssay (NCATS).
“And” between values parts separate entries of the source, which are not always exact repeats. Equal values may be shown once. Records with an inconclusive call do not appear. Where a structure was tested more than once in an assay, its records may differ in their call. The source made the active and inactive calls. Calls come from the whole dose curve.

target: Cytochrome P450 1A2 (Homo sapiens) (UniProt P05177); assay: p450-cyp1a2 (AID 410); conditions: recombinant CYP1A2, luciferin-ME demethylation, luminescence; series mostly up to 25.6 µM
Method: The P450 gene superfamily is involved in metabolism and the clearance of xenobiotics. This assay used human CYP1A2 to measure the demethylation of luciferin 6' methyl ether (Luciferin-ME; Promega-Glo) to luciferin. The luciferin is then measured by luminescence after the addition of a luciferase detection regeant. Luciferin-ME concentration in the assay was equal to its Km for CYP1A2.
NCGC Assay Protocol Summary:
Two uL of enzyme and substrate mix (final concentrations: 20nM CYP1A2, 100uM Luciferin-ME, 100mM KPO4) were dispensed into a white, solid bottom 1536-well microtiter plate. 23nL of compound was transferred by a pin tool. The plate was incubated at room temperature for 10 min. Two uL of an NADPH regeneration solution (Promega supplied reagent) was dispensed and the reaction was allowed to continue for 60 min at room temperature. Then the reaction was stopped by reconstituted detection reagent. After another 20 min of incubation the plate was read on the ViewLux (Perkin Elmer) at 60 sec exposure and 2x2 binning. This protocol was carried out with Promega-Glo reagents and further information can be found at http://www.promega.com/tbs/tb325/tb325.pdf. Data were normalized to the to AC100 inhibition (57 uM furafylline).
Potency is the fitted concentration of half-maximal effect.

Cytochrome P450 1A2 (Homo sapiens), sequence (P05177 whole entry, looked up): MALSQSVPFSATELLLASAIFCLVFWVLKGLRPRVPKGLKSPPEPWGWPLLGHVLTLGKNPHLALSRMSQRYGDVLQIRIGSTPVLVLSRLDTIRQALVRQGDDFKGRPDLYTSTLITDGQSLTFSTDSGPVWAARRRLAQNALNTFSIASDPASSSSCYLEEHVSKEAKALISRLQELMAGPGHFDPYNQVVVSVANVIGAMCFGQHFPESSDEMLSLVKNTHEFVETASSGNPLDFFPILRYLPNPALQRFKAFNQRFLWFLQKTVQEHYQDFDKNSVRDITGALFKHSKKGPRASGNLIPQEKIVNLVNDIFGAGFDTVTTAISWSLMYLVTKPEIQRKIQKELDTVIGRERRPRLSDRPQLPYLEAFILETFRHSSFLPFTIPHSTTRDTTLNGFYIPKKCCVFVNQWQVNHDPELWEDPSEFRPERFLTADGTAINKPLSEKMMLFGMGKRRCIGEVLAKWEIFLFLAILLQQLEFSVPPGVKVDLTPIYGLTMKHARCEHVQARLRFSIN

SMILES | Potency
Cc1ccc(C)c(OCCCC(C)(C)C(=O)O)c1 | 12.6 µM (active)
CCc1nc(N)nc(N)c1-c1ccc(Cl)cc1 | 10 µM (active)
O=c1c(O)c(-c2cc(O)c(O)c(O)c2)oc2cc(O)cc(O)c12 | 5.01 µM (active) and 2 µM (active) and 7.94 µM (active)
Cc1cc2cc3c(C)cc(=O)oc3c(C)c2o1 | 1 µM (active)
CCC1=C(C)CN(C(=O)NCCc2ccc(S(=O)(=O)NC(=O)NC3CCC(C)CC3)cc2)C1=O (stereo not given) | inactive
COC(=O)C1=C(C)NC(C)=C(C(=O)OC(C)C)C1c1cccc2nonc12 (stereo not given) | 31.6 µM (active)
Cc1cccc(C#Cc2ccccc2)n1 | 631 nM (active) and 158 nM (active)
CCOC(=O)C1=C(O)C(=O)N(Cc2ccccc2)C1 | 1 µM (active)
O=C1NC(=O)C(c2ccccc2[N+](=O)[O-])=C1Nc1ccc(O)c(Cl)c1 | 7.94 µM (active)
Nc1nc(OCc2ccccc2)c2[nH]cnc2n1 | 1 µM (active)
CCN(CC)CCOc1ccc(Cc2ccccc2)cc1 | 12.6 µM (active)
O=C(CCc1ccc(O)cc1)c1c(O)cc(O)cc1O | 6.31 µM (active) and 2 µM (active)
c1ccc2[nH]c(-c3cscn3)nc2c1 | 0.126 µM (active)
Oc1ccc(OCc2ccccc2)cc1 | 1.58 µM (active)
Cc1cc(C2CCCCC2)n(O)c(=O)c1 | 15.8 µM (active)
Cc1cc(O)c2c(c1)C(=O)c1cc(O)cc(O)c1C2=O | 3.16 µM (active) and 398 nM (active)
O=C1c2ccccc2-c2n[nH]c3cccc1c23 | 126 nM (active) and 15.8 nM (active)
CCCCc1ccc2nc(NC(=O)OC)[nH]c2c1 | 0.501 µM (active)
CCCc1cc(=O)[nH]c(=S)[nH]1 | inactive
CCN(CC)C(=S)SSC(=S)N(CC)CC | 6.31 µM (active) and 1.58 µM (active)

SMILES | Potency
CC1(C)C(=O)N(CCN2CCC(C(=O)c3ccc(F)cc3)CC2)c2ccccc21 | inactive
CC(=O)Nc1ccc(O)cc1 | inactive
Oc1ccc(-c2nc(-c3ccc(F)cc3)c(-c3ccncc3)[nH]2)cc1 | 15.8 µM (active)
Cc1nc2n(c(=O)c1CCN1CCC(c3noc4cc(F)ccc34)CC1)CCCC2 | inactive
NC(=NCc1ccccc1)NC(=O)c1nc(Cl)c(N)nc1N | 12.6 µM (active) and 10 µM (active)
CC1(C)NC(=O)N(c2ccc([N+](=O)[O-])c(C(F)(F)F)c2)C1=O | 12.6 µM (active) and 3.16 µM (active) and 2.51 µM (active)
CN1C(C(=O)Nc2ccccn2)=C(O)c2sccc2S1(=O)=O | inactive
CCOc1cc(CC(=O)N[C@@H](CC(C)C)c2ccccc2N2CCCCC2)ccc1C(=O)O | inactive
CC(C)c1ccc2c(c1)c(SC(C)(C)C)c(CC(C)(C)C(=O)O)n2Cc1ccc(Cl)cc1 | 25.1 µM (active) and 31.6 µM (active)
CN1CCC(=C2c3ccccc3CCc3sccc32)CC1 | inactive
C[C@H](Cc1ccc(O)c(O)c1)[C@@H](C)Cc1ccc(O)c(O)c1 | 31.6 µM (active)
COc1ccccc1N1CCN(CCN(C(=O)C2CCCCC2)c2ccccn2)CC1 | inactive
NNc1nncc2ccccc12 | 3.16 µM (active) and 1 µM (active)
O=c1cc(N2CCOCC2)oc2c(-c3ccccc3)cccc12 | 1.58 µM (active) and 200 nM (active)
Cc1cc(=O)oc2cc(O)ccc12 | 3.98 µM (active)
NCCCCNCCCN | inactive and 31.6 µM (active)
O=C(NCCO[N+](=O)[O-])c1cccnc1 | inactive
O=C(O)c1cc(=O)c2c(OCC(O)COc3cccc4oc(C(=O)O)cc(=O)c34)cccc2o1 | inactive
O=c1c(O)c(-c2ccc(O)cc2O)oc2cc(O)cc(O)c12 | 12.6 µM (active)
Cc1c(OCC(F)(F)F)ccnc1CS(=O)c1nc2ccccc2[nH]1 (stereo not given) | 31.6 µM (active) and 15.8 µM (active)
